# Inconclusive results are not listed. A call without a number means that no potency is given here. Active and inactive are the calls of the source. Calls come from the whole dose curve; as a rule, active = well fitted curve in the direction sought with a large enough effect; inconclusive = small, poorly fitted or top-dose-only effect, or another doubt; inactive = no such curve, though single readings can be large; an effect the other way counts as inactive or inconclusive. Numbered stars: 1 amine (or outer) side, 2 acyl side, 3 side chain; on linkers, the order of the positions; unused ones are H or OH. Square brackets hold non-standard residues; d marks the D form. Peptide text beside a SMILES is read from it. X1 = CCCCCCCCCC(=O)[C@H](C(=O)[*:2])[C@@H]1CNC(=O)[C@@H](N[*:1])CS1
# Assays:
# [1] = test system: Zika virus NS2B-NS3 protease (linked construct); experiment: Primary screen NINDS Rhodamine qHTS for Zika virus inhibitors (AID 1347160); note: nearly all actives have a fitted effect of over 55% in size; note: potency is the fitted concentration of half-maximal effect
# In short: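 Rhodamine110-peptide cleavage (1.5 µM substrate) by 25 nM linked NS2B-NS3 enzyme at pH 8.0 (Tris, Tween 20), after 15 min RT preincubation with compounds; 15-min fluorescence change normalized to controls and Hill-fitted.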
# [2] = OV-KATE Cancer Cell Toxicity qHTS against the NCATS CANVASS Library (AID 1347345); note: potency is the fitted concentration of half-maximal effect
# In short: (§1)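 Cells were seeded at 1000 per well, allowed 4 h at 37 degrees C/5% CO2, then pin-treated with an 11-point compound series. After 72 h, viability was read as CellTiter-Glo luminescence following 15min at room temperature.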
# [3] = HPAF-II Cancer Cell Toxicity qHTS against the NCATS CANVASS Library (AID 1347346); note: nearly all actives have a fitted effect of over 55% in size; note: potency is the fitted concentration of half-maximal effect
# In short: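 1000 HPAF-II cells/well; 4 h pre-incubation; 11-pnt compound titration; 72 h, 37 degrees C/5% CO2; CellTiter-Glo, 15 min RT; luminescence read.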
# [4] = OV-SAHO Cancer Cell Toxicity qHTS against the NCATS CANVASS Library (AID 1347348); note: nearly all actives have a fitted effect of over 55% in size; note: potency is the fitted concentration of half-maximal effect
# In short: as §1
# [5] = HPAF-II 24hr Apoptosis Induction qHTS against the NCATS CANVASS Library (AID 1347356)
# In short: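 500 HPAF-II cells/well; compounds in 11-pnt qHTS; 24 h, 37 C/5% CO2; Caspase-Glo 3/7 added, 15 min RT dark; luminescence read. Doxorubicin control.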
# [6] = HPAF-II 12hr Apoptosis Induction qHTS against the NCATS CANVASS Library (AID 1347358); note: potency is the fitted concentration of half-maximal effect
# In short: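 Caspase-Glo 3/7 luminescence (DEVD substrate) reports caspase activity in HPAF-II cells after 12 h compound treatment at 37 degrees C. Compounds were tested in an 11-point series. Doxorubicin served as control.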
# [7] = HEK293 24hr Apoptosis Induction qHTS against the NCATS CANVASS Library (AID 1347359); note: potency is the fitted concentration of half-maximal effect
# In short: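 HEK293 cells, 500 per well, exposed to an 11-point compound series for 24 hours at 37 degrees C. Caspase 3/7 activity read by Caspase-Glo luminescence (DEVD substrate) after 15 min at room temperature.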
# [8] = HEK293 12hr Apoptosis Induction qHTS against the NCATS CANVASS Library (AID 1347361); note: potency is the fitted concentration of half-maximal effect
# In short: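 HEK293 cells (500/well) were exposed to an 11-point qHTS concentration series for 12 hours at 37 degrees C. Caspase-3/7 activity was then read by DEVD-substrate luciferase luminescence after 15 min at room temperature.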
# [9] = KB-3-1 Cancer Cell Toxicity qHTS against the NCATS CANVASS Library (AID 1347366); note: nearly all actives have a fitted effect of over 75% in size; note: potency is the fitted concentration of half-maximal effect
# In short: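 KB-3-1 cells (500/well) in DMEM with 10% FBS were exposed to compounds for 72 h at 37C. Viability was read by CellTiter-Glo luminescence.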
# [10] = qHTS for ATAD5 Agonist screened against the NCATS CANVASS Library (AID 1347367);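 note: luciferase reporter driven by ATAD5 which rises upon DNA damage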
# In short: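 Luciferase reporter under ATAD5 control, stably integrated in HEK293T cells (2000/well). Compounds (11 points) incubated 16 h at 37C; viability read first by CellTiter-Fluor, then luminescence reporting ATAD5 activation. MMS positive control.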
# [11] = MCF7 Cancer Cell Toxicity qHTS against the NCATS CANVASS Library (AID 1347369); note: potency is the fitted concentration of half-maximal effect
# In short: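 MCF7 cells (500/well) were exposed 72 h at 37 °C to compounds in an 11-point series. Viability was read as ATP content by CellTiterGlo luminescence.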
# [12] = qHTS for ATAD5 Antagonist screened against the NCATS CANVASS Library (AID 1347370); note: nearly all actives have a fitted effect of over 65% in size; note: potency is the fitted concentration of half-maximal effect
# In short: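 HEK293T-ATAD5 luc reporter, 2000 cells/well; 5hr attach; cpd + 10 uM 5-FUrd; 16hr 37C, 5% CO2. Readouts: CellTiter-Fluor fluorescence (1hr), then Amplite luciferase luminescence (30min RT).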
# [13] = J3T Cancer Cell Toxicity qHTS against the NCATS CANVASS Library (AID 1347371); note: potency is the fitted concentration of half-maximal effect
# In short: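 Dog glioma J3T, 500 cells/well; cpd 11-pt qHTS; 72 hr, 37C/5% CO2; CellTiterGlo ATP luminescence readout.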
# [14] = target: Nuclear receptor subfamily 1 group I member 3 (Homo sapiens) (UniProt Q14994); experiment: qHTS for Constitutive Androstane Receptor (CAR) Agonist screened against the NCATS CANVASS Library (AID 1347373);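 note: every well also contained 1.5 µM PK11195 alongside the test compound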
# In short: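 Luciferase read-out (ONE-Glo, 30 min RT) of CYP2B6-2.2kb promoter activity in double-stable HepG2-hCAR cells after 24hr compound exposure with 1.5uM PK11195 present; viability measured first by CellTiter-Fluor.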
# [15] = 10-beta competent E. coli microbial cell viability qHTS against the NCATS CANVASS Library (AID 1347376); note: series mostly up to about 46 µM
# In short: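 Luminescence from BacTiter-Glo ATP detection served as the viability read-out; bacteria (0.2 OD) had been incubated overnight at 37C with pin-transferred compounds at 11 concentrations.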
# [16] = qHTS for Inflammasome Signaling Inhibitors: IL-1-beta AlphaLISA screen against the NCATS CANVASS Library (AID 1347379);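 note: human THP-1 cells primed with LPS then triggered with ATP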;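 for potency: secreted IL-1B measured as AlphaLISA emission at 615 nm; potency is the fitted concentration of half-maximal effect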
# In short: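 THP-1, 1 hr compound pre-incubation, then LPS 250 ng/mL + ATP 1.25 mM (final); 16 hr total with compound; IL-1B AlphaLISA, ex 680/em 615 nm; 11-point qHTS, up to 57.5 uM final.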
# [17] = Cytotoxicity qHTS for assessment of Hepg2 cells membrane integrity screened against the NCATS CANVASS Library (AID 1347387)
# In short: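 LDH release read by fluorescence (560 nm ex/590 nm em) after CytoTox-ONE addition and 10 min RT; signal tracks lysed cells. HepG2, 2000 cells/well, plated overnight; compound 5 hr, 37C, 5% CO2, final 0.59 nM - 46 uM, 11 points.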
# [18] = qHTS for activators of dead-cell proteases activity screened against the NCATS CANVASS Library (AID 1347392);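 note: luminescence from protease leaking out of membrane-damaged cells cleaving impermeant substrate; rising signal means more cytotoxicity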
# In short: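 HepG2, 2000 cells/well, 18 h attach; cpd 11-pt, 5 h 37C 5% CO2; CytoTox-Glo (AAF-aminoluciferin) 15 min RT; luminescence read.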
# [19] = Vero-766 cells viability qHTS against the NCATS CANVASS Library: Counterscreen for Zika virus inhibition assay (AID 1347394); note: nearly all actives have a fitted effect of over 60% in size; note: potency is the fitted concentration of half-maximal effect
# In short: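 Vero 766 cells (1000/well), without Zika virus, were exposed to compounds for 72 h at 37C. Viability was measured by CellTiter Glo luminescence. Media-only wells served as 100% inhibition.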
# [20] = Viability qHTS for inhibitors of the SERCaMP assay screened against the NCATS CANVASS Library (AID 1347400); note: nearly all actives have a fitted effect of over 70% in size; note: potency is the fitted concentration of half-maximal effect
# In short: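 CellTiter-Glo luminescence readout after 48 h compound exposure (11-pnt qHTS series) of SH-SY5Y-GLuc SERCaMP MJH297 cells seeded at 1000 cells/well; bortezomib positive control.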
# Chain of Nuclear receptor subfamily 1 group I member 3 (Homo sapiens) (Q14994 whole entry, looked up): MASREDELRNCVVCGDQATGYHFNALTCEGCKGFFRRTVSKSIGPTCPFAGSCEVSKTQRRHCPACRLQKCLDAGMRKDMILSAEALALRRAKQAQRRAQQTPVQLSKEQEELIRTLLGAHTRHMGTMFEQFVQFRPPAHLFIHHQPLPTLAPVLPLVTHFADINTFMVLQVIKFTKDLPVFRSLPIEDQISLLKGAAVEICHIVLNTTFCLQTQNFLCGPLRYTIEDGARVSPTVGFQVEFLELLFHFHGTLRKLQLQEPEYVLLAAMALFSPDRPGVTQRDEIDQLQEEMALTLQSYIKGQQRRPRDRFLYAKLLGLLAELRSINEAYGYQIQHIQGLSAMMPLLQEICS
SMILES,Potency [1],Potency [2],Potency [3],Potency [4],outcome [5],Potency [6],Potency [7],Potency [8],Potency [9],Potency [10],Potency [11],Potency [12],Potency [13],outcome [14],outcome [15],Potency [16],outcome [17],Potency [18],Potency [19],Potency [20]
C=CC(C)(C)C(=O)[C@@H](C)[C@@H]1CC[C@](C)(C=C)O1,inactive,inactive,inactive,inactive,inactive,inactive,inactive,inactive,inactive,inactive,inactive,inactive,inactive,inactive,inactive,inactive,inactive,inactive,inactive,inactive
CCCCCCC[C@@H](C/C=C/CCC(=O)NCCc1c[nH]c2ccccc12)OC,49.3 µM (active),inactive,inactive,inactive,inactive,inactive,inactive,inactive,inactive,inactive,inactive,–,inactive,inactive,–,inactive,inactive,inactive,23.4 µM (active),inactive
CN1C(=O)[C@]23SS[C@@]1(C)C(=O)N2[C@H]1Nc2ccccc2[C@]1(c1c[nH]c2ccccc12)[C@@H]3O,49.3 µM (active),1.06 µM (active),0.841 µM (active),0.838 µM (active),–,0.59 µM (active),5.26 µM (active),5.26 µM (active),2.96 µM (active),inactive,3.7 µM (active),4.67 µM (active),1.66 µM (active),inactive,inactive,1.53 µM (active),inactive,inactive,6.6 µM (active),2.4 µM (active)
CC(=O)[C@@H]1[C@@H](O)C[C@H]2[C@]3(C)CC[C@H]4C(C)(C)CCC[C@]4(CO)[C@H]3C[C@H]3OC(=O)[C@@H]1[C@@]32C,55.3 µM (active),inactive,inactive,inactive,inactive,inactive,inactive,inactive,inactive,inactive,inactive,inactive,inactive,inactive,inactive,inactive,inactive,inactive,inactive,inactive
C=C1C(=O)O[C@H]2C[C@H](C)[C@@H]3CC(=O)C(C)=C3[C@H](O)[C@H]12,inactive,13.3 µM (active),13.3 µM (active),14.9 µM (active),inactive,inactive,inactive,–,–,inactive,18.6 µM (active),13.2 µM (active),23.5 µM (active),inactive,inactive,10.9 µM (active),–,–,–,21.4 µM (active)
COc1ccc(/C=C2\COc3cc(O)ccc3C2=O)cc1,22 µM (active),inactive,inactive,inactive,inactive,inactive,inactive,inactive,inactive,inactive,inactive,inactive,inactive,–,inactive,–,inactive,inactive,inactive,–
CC12C[C@]3(O)O[C@@H](O1)[C@]1(COC(=O)c4ccccc4)[C@@H]3CC21OC1OC(CO)C(O)C(O)C1O (some centres undefined),inactive,inactive,inactive,inactive,inactive,inactive,inactive,inactive,inactive,inactive,inactive,inactive,inactive,inactive,inactive,inactive,inactive,inactive,inactive,inactive
CC1(C)CC[C@]2(C(=O)O)CC[C@]3(C)C(=CC[C@@H]4[C@@]5(C)C[C@@H](O)[C@H](O)C(C)(C)[C@@H]5CC[C@]43C)[C@@H]2C1,19.6 µM (active),inactive,inactive,–,inactive,inactive,inactive,inactive,inactive,inactive,inactive,inactive,inactive,inactive,inactive,inactive,–,–,–,inactive
CN1CC[C@]2(c3cccc4c3N[C@@H]3N(C)CC[C@]43[C@@]34CCN(C)[C@@H]3Nc3ccccc34)c3ccccc3N[C@H]12,inactive,14.9 µM (active),18.8 µM (active),18.8 µM (active),inactive,inactive,inactive,inactive,16.6 µM (active),inactive,9.31 µM (active),inactive,7.43 µM (active),inactive,inactive,24.3 µM (active),inactive,–,26.3 µM (active),15.2 µM (active)
CC(C)(Br)[C@@H](Cl)C[C@H](Br)[C@](C)(Cl)/C=C/Br,34.9 µM (active),23.6 µM (active),26.6 µM (active),–,inactive,inactive,inactive,inactive,inactive,inactive,inactive,inactive,inactive,inactive,inactive,–,inactive,inactive,inactive,–
CCCCCCCCCC(=O)[C@@H]1C(=O)N[C@@H](CC(C)C)C(=O)N[C@H](C)C(=O)N2CCC[C@H]2C(=O)N[C@@H](C(C)C)C(=O)N[C@H]2CS[C@H]1CNC2=O (cyclo(L[dA]PV[X1])),4.4 µM (active),inactive,inactive,inactive,inactive,inactive,inactive,inactive,inactive,inactive,inactive,inactive,inactive,inactive,inactive,inactive,inactive,inactive,inactive,inactive
C/C1=C/[C@@H](C)[C@H](O)C/C=C/CC/C=C/C(=O)O[C@@H]1[C@H](C)C(=O)/C=C/CC1CC(=O)NC(=O)C1,44 µM (active),18.8 µM (active),13.3 µM (active),8.38 µM (active),inactive,inactive,inactive,–,13.2 µM (active),inactive,inactive,16.6 µM (active),16.6 µM (active),inactive,inactive,13.7 µM (active),inactive,inactive,inactive,38.1 µM (active)
CN1CCc2cc3c(c4c2[C@H]1[C@@H](O)c1ccccc1-4)OCO3,44 µM (active),inactive,13.3 µM (active),inactive,inactive,inactive,inactive,inactive,–,inactive,26.2 µM (active),–,inactive,inactive,inactive,–,inactive,inactive,inactive,–
C=C[C@@]1(C)CC[C@@H]([C@H](C)C(=O)/C=C/C(C)C)O1,inactive,inactive,inactive,inactive,inactive,inactive,inactive,inactive,inactive,inactive,inactive,inactive,inactive,inactive,inactive,inactive,inactive,inactive,inactive,inactive
O=Cc1ccc2n1C[C@@]1(C[C@H](O)[C@H](O)CO1)OC2,inactive,inactive,inactive,13.3 µM (active),inactive,inactive,inactive,inactive,inactive,inactive,inactive,inactive,inactive,inactive,inactive,inactive,inactive,inactive,inactive,inactive
Oc1ccc([C@H]2Oc3ccc(/C=C/c4cc(O)cc(O)c4)cc3C2c2cc(O)cc(O)c2)cc1 (some centres undefined),24.7 µM (active),inactive,inactive,inactive,inactive,inactive,inactive,inactive,inactive,inactive,inactive,inactive,inactive,inactive,inactive,–,inactive,inactive,–,inactive
C=C(C)[C@@H]1CC[C@]2(C)CC[C@]3(C)[C@H](CC[C@@H]4[C@@]5(C)CC[C@H](O)C(C)(C)[C@@H]5CC[C@]43C)[C@@H]12,inactive,inactive,inactive,inactive,inactive,inactive,inactive,inactive,inactive,inactive,inactive,inactive,inactive,inactive,inactive,inactive,inactive,inactive,inactive,inactive

# — PubChem BioAssay (NCATS)
